Reference: ChEMBL document CHEMBL3988442, “University of Dundee, Small-Polar-MMV Screening Library” (2021)

Assays:
[1] = target: T1, Aspartate--tRNA(Asp/Asn) ligase (Mycobacterium tuberculosis (strain ATCC 25618 / H37Rv)) (UniProt P9WFW3); assay: Assay for Asp RNA synthetase-1 from Mycobacterium tuberculosis; type: functional; design: scale not given: direction of the effect not stated beside the values; settings: 30 µM; also: in the data most compounds retested in dose-response had high values
T1 sequence (whole entry): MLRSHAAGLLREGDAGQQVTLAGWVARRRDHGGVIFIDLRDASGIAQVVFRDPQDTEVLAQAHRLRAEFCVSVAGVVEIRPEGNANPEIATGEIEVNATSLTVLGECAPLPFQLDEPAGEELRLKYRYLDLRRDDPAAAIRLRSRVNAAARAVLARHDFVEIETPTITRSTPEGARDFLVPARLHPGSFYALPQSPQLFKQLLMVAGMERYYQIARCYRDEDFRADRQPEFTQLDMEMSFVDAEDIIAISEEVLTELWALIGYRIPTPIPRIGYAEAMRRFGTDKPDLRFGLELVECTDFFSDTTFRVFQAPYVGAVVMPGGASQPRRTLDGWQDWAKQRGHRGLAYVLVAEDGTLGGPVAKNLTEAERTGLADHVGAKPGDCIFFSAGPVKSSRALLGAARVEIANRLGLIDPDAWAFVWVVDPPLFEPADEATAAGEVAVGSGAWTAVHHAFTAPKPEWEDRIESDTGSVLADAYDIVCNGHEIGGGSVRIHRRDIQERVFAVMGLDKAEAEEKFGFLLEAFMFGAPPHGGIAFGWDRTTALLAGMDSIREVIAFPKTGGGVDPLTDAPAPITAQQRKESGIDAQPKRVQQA

[2] = target: Shiga toxin 2 (Escherichia coli O157:H7) (UniProt P09385+P09386); assay: E. coli 0.157:H7 Shiga Toxin SOP - stx2 screening assay; type: functional; design: scale not given: direction of the effect not stated beside the values; settings: 30 µM

Row | Structure (SMILES) | Percent Effect [1] [%] | Percent Effect [2] [%]
1 | CCCNC(=O)Nc1cccc2c1CCN(S(C)(=O)=O)C2 | 6.02 | -15
2 | CC(C)Cc1cc(C(=O)NCCc2ccc(S(C)(=O)=O)cc2)[nH]n1 | 3.53 | -19.9
3 | Cc1ccn(-c2cccc(C(=O)N3CCCC(n4ccnc4C)C3)c2)n1 (centres undefined) | -0.301 | -7.17
4 | Cc1nc(N2CCCC2)nc2c1CN(C(C)C)CC2 | 1.86 | -13.3
5 | O=C(Nc1cccc(CNCc2csc(Br)c2)c1)C1CC1 | -0.759 | -73.7
6 | CCn1cnnc1C1CCN(C(=O)c2ccc3cc[nH]c3c2)CC1 | -3 | -9.96
7 | CNc1nc2c(s1)C(c1cccc(F)c1F)CC(=O)N2 (centres undefined) | 34.5 | 3.28
8 | CC(O)CNCc1ccc(OCc2ccc3c(c2)OCCO3)cc1 (centres undefined) | 1.08 | -37.4
9 | CNC(=O)CSc1nc2c(cnn2Cc2ccc(F)cc2)c(=O)[nH]1 | -1.18 | -8.43
10 | CC(C)c1nc2n(n1)CC(NCc1nnc(-c3ccco3)o1)CC2 (centres undefined) | -3.46 | 11.7
11 | CCCOc1ccc(CNC2CCCc3c2cnn3CC)cc1OC (centres undefined) | -1.51 | -22.9
12 | O=C(Cc1cn2ccsc2n1)N1CCCC(n2cncn2)C1 (centres undefined) | -0.0111 | -30
13 | Cc1ccc(N2CCCC(NCc3ccsc3)C2)nn1 (centres undefined) | 4.57 | 10.6
14 | Fc1cccnc1OC[C@@]12CCO[C@@H]1CCN(CC1CCOCC1)C2 | 0.353 | 1.39
15 | CC(C(N)=O)N(C)CCCc1cc(-c2ccccc2)no1 (centres undefined) | 4.08 | 15
16 | CCCNCc1cc2c(C)cc(C)cc2n2c(=O)n(C)nc12 | -5.73 | -11.4
17 | O=C1NCC2(CCCN(Cc3ccc(Cl)s3)C2)Oc2ccccc21 (centres undefined) | -6.49 | -53.7
